Source: publication PMC4336329 (PLoS ONE, 2015)
In all, about 310,000 compounds went through this assay and about 14,000 (4.5%) showed an effect of 50% or more. The effect is printed as a negative number. Many of the other results were omitted from the sample, so strong results are more common in it than they were.

target: human ether-à-go-go-related gene (hERG) potassium channel (human, UniProt Q12809); test: primary screen, population patch clamp on CHO cells stably expressing hERG; higher = less effect of the substance
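Further: peak tail current of the secondary pulse compared with the same well before compound.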

human ether-à-go-go-related gene (hERG) potassium channel, sequence (Q12809 whole entry, looked up): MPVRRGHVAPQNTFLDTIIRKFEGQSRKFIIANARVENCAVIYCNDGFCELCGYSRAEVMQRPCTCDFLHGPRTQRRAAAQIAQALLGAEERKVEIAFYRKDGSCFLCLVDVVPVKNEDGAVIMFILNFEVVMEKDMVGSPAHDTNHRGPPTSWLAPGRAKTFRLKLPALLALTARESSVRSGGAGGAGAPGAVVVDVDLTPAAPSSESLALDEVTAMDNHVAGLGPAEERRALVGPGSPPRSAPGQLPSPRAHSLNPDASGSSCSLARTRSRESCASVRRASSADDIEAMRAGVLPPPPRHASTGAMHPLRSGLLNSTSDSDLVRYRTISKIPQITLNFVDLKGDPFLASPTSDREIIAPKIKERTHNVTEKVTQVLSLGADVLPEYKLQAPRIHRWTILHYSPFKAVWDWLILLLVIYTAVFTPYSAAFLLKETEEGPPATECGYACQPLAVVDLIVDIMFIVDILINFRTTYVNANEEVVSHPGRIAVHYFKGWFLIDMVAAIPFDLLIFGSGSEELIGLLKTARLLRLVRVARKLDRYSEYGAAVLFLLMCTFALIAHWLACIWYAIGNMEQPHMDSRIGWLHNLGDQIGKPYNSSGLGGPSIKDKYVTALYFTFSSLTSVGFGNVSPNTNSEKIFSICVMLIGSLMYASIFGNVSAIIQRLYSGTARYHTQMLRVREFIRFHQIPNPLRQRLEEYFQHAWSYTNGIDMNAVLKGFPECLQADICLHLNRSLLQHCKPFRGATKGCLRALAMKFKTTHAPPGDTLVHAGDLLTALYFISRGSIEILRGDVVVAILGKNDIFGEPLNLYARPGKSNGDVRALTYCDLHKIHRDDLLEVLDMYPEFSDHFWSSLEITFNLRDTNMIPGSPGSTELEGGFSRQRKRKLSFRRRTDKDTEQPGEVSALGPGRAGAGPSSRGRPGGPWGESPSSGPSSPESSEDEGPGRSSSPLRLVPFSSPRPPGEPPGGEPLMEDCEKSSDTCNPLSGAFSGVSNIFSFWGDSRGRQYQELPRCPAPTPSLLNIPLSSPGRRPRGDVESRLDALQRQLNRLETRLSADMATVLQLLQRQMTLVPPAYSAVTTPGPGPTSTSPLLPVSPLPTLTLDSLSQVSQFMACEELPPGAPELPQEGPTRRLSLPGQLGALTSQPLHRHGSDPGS

| Compound | hERG current change (%, negative = inhibition) at 10uM [%] |
| --- | --- |
| Cn1cnc2cc(NCc3ccccc3O)ccc21 | 6.3 |
| O=C(c1c(F)cccc1F)N1CCN(CCOc2ccccc2)CC1 | -8.2 |
| CCC(=O)Nc1nc2ccc(NC(=O)c3cc(OC)c(OC)c(OC)c3)cc2s1 | -9.76 |
| O=C(CN1C(=O)S/C(=C\c2ccccc2)C1=O)Nc1cc([N+](=O)[O-])ccc1O | 6.11 |
| Nc1nc(CN2CCN(c3ccc(F)cc3)CC2)nc(N2CCCc3ccccc32)n1 | -52.9 |
| CCCCN(CCCC)CCCNC(=O)CC1Oc2ccc(C)cc2NC1=O (centres unmarked) | -49.5 |
| CC1(C)Cc2c(cnn2-c2ccccc2)C(NC(=O)c2ccc[n+]([O-])c2)C1 (centres unmarked) | 2.3 |
| Cn1cnnc1Sc1ccc(C(=O)NCCC23CC4CC(CC(C4)C2)C3)cc1[N+](=O)[O-] | 12.9 |
| CCOC(=O)C(=O)Nc1nc(-c2ccccc2)c(-c2ccccc2)o1 | -32.1 |
| CCN(c1ccccc1)S(=O)(=O)c1ccc(OC)c(NC(=O)CCc2nc3ccccc3c(=O)[nH]2)c1 | -51.2 |
| Cc1ccccc1OCC(=O)Nc1ccc(N2CCN(C(=O)C(C)C)CC2)c(Cl)c1 | -31.2 |
| Cc1ccc2[nH]c(=O)c(CN3CCCCC3)c(-c3ccccc3)c2c1 | -53.6 |
| C/C(=N/O)c1ccc2c(c1)OCCOCCOc1cc(/C(C)=N/O)ccc1OCCOCCO2 | -77.3 |
| O=C(COc1ccc(Cl)cc1)N(Cc1ccccc1)c1ccccn1 | -36 |
| COc1ccc(-n2c(SCc3nnc(-c4ccccc4)o3)nnc2-c2ccccc2)cc1 | -29.5 |
| Cc1nc2ccccc2nc1CSc1nncs1 | 5.39 |
| O=[N+]([O-])c1ccc(Cl)cc1CNc1ccc(F)c(F)c1 | 0.95 |
| COc1ccccc1CNC(=O)CN1CCC(n2cnc3cc(F)ccc32)CC1 | -66 |
| Cc1cnc(NC(=O)CN(C)S(=O)(=O)c2ccc(Cl)cc2)s1 | -1.68 |
| O=C(NCc1ccccc1)c1ccc2nnsc2c1 | -1.17 |
| CCc1nc(SCc2ccccn2)c2c(=O)n(C)c(=O)n(C)c2n1 | 0.896 |
| CCN(CC)S(=O)(=O)c1cc(C(=O)Nc2cc(C)[nH]n2)ccc1Cl | -10.3 |
| O=C(c1ccc(-n2cnnn2)cc1)N1CCCCC1 | -24.1 |
| O=C1N/C(=N\N=C\c2ccco2)SC1Cc1ccc(F)cc1 (centres unmarked) | 14 |
| CCCCc1ccc(NC(=S)NCCN2CCOCC2)cc1 | -39 |
| COCCNC(=O)c1ccc(CS(=O)(=O)c2cccc(C(F)(F)F)c2)o1 | 4.09 |
| O=C(C1CCN(c2ncnc3c2sc2cccc(F)c23)CC1)N1CCOCC1 | -27.8 |

| Compound | hERG current change (%, negative = inhibition) at 10uM [%] |
| --- | --- |
| Cc1ccc(-n2cc(CCCCCCCCC(=O)O)nn2)cc1 | -12.3 |
| COc1ccc(-c2coc3cc(O)ccc3c2=O)cc1 | -5.05 |
| COc1ccc(C(C(=O)NC2CCCCC2)N(C(=O)c2ccco2)c2ccc(-n3cnnn3)c(C)c2)cc1 (centres unmarked) | 8.93 |
| COc1ccc(-n2nc(C(=O)NCC(=O)NC(C)C)c3ccccc3c2=O)cc1Cl | 4.05 |
| CCn1c2ccccc2c2nnc(SCc3ccccc3)nc21 | -3.61 |
| Cl.c1ccc(-c2nc(NCc3ccco3)c3ccccc3n2)cc1 | -33.4 |
| O=C1c2ccccc2C(Nc2ccc(S(=O)(=O)N3CCCCC3)cc2)N1Cc1ccco1 (centres unmarked) | -22.7 |
| CCOC(=O)c1sc(NC(=O)CN2CCN(c3ccccc3)CC2)nc1C | -5.78 |
| CN1CCN(C2=Nc3cc(F)ccc3Cc3ccccc32)CC1 | -35.7 |
| CCOC(=O)c1ccc(Oc2c(C)oc3cc(OS(C)(=O)=O)ccc3c2=O)cc1 | -66 |
| CCN(CC)Cc1c(C(=O)N/N=C/c2ccco2)nnn1-c1nonc1N | -14.3 |
| Cc1c(C(=O)NCc2ccccc2)cnn1-c1ccccc1 | -2.6 |
| COC(=O)c1cn(CC(=O)Nc2ccc(OC)cc2)c2ccccc12 | 8.2 |
| CCOC(=O)CC1CCCCN1Cc1nc(-c2ccc(F)c(OC)c2)oc1C (centres unmarked) | -65.5 |
| Cn1cc(Br)c(C(=O)Nc2sc3c(c2C(N)=O)CCC3)n1 | 18.4 |
| CC(C(=O)NC(N)=O)N1C(=O)NC(c2ccccc2)(c2ccccc2)C1=O (centres unmarked) | -14.9 |
| Cc1ccc(C)c(OCCCCN2CCCCC2)c1.O=C(O)C(=O)O | -42.1 |
| CC(C)CN1CCN(Cc2ccc(Oc3ncccn3)cc2)CC1CCO (centres unmarked) | -28.5 |
| CN1c2ccccc2C(C)(C)C12C=Cc1cc(O)ccc1O2 (centres unmarked) | -5.61 |
| O=C(N/N=C/c1ccccn1)C(O)c1ccccc1 (centres unmarked) | 9.82 |
| CC(=O)Nc1ccc(S(=O)(=O)N2CCC(C(=O)NC3CCCC3)CC2)cc1 | -0.813 |
| COC(=O)c1ccc(N2CCN(CCNC(=O)Nc3ccc(OC)cc3)CC2)cc1 | -0.192 |
| CN(C)S(=O)(=O)c1ccc(NC(=O)COC(=O)CC2CC3CCC2C3)cc1 (centres unmarked) | -9.56 |
| Cc1ccc(Cl)cc1N1CCN(CC(O)COC(C)C)CC1.Cl (centres unmarked) | -63.7 |
| COC(=O)/C(=C/c1c[nH]c2ccccc12)NC(C)=O | 6.31 |
| COc1ccc(S(=O)(=O)c2ccc(OC)c(OC)c2)cc1OC | -12.2 |
